The record followed here is PubChem BioAssay (NCATS).

Inconclusive results are not listed. Where a call stands in place of a potency, no number is given. Values without a mark were called inactive. Activity calls are given as the source filed them. Calls come from the whole dose curve; as a rule, active = well fitted cell-killing curve with a large enough effect; inconclusive = small, poorly fitted or top-dose-only effect, or effect the other way; inactive = flat fitted curve, though single readings scatter. Where a SMILES comes first, the peptide text is derived from it. [ ]: non-standard residue; d: D form.

This experiment concerns Tov112D. Nature of the experiment: Primary qHTS to identify gynecologic anti-cancer compounds using libraries of approved drugs and bioactive compounds (AID 1345084). Note: nearly all actives have a fitted effect of over 55% in size. As to conditions: Gynecologic cancer cell panel viability, ATPlite luminescence, 48 h; series mostly up to 57.5 µM. An outline of the steps:
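Measured: luminescence after ATPlite addition (15 min, RT). Exposure: 48 h, 37 C, 5% CO2.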
(In general: Quantitative high-throughput screening tests each substance at several concentrations.)
Consider `COc1ccc(C(OC2OC(CO)C(O)C(O)C2O)C(C)O)cc1` (stereo unspecified), for which the Potency result is “inactive”. On the same count and under the same terms, the result for `CCOC(=O)N1CCC(NCCNC(=O)c2ccccc2C)CC1` reads “inactive”; that for `CCC(C)C(=O)O[C@@H]1[C@@H](O)[C@@H](O[C@H]2O[C@H](CO)[C@@H](O)[C@H](O)[C@H]2O)O[C@H](CO)[C@H]1O` (stereo partly specified), “inactive”. On the same count and under the same terms, the result for `Nc1ncnc2c1ncn2[C@H]1CCCO1` reads “inactive”. The same measure, in the same setting: as for `COc1cc(-c2cccc(O)c2)cc2c1OCO2`, the entry is “inactive”; as for `Nc1nc(CC(=O)Nc2ccc(CCNCC(O)c3ccccc3)cc2)cs1` (stereo unspecified), “inactive”; as for `O=C(/C=C/c1c(C(=O)O)[nH]c2cc(Cl)cc(Cl)c12)Nc1ccccc1`, “inactive”.

On to `CC1CCC2C(C)(C)C(O)CCC2(C)C12Cc1c(O)cc3c(c1O2)CN=C3N` (stereo unspecified), for which the Potency result is “inactive”. Same read-out and setting: as for `CC[C@H]1OC(=O)C[C@@H](O)[C@H](C)[C@@H](O[C@@H]2O[C@H](C)[C@@H](O)[C@H](N(C)C)[C@H]2O)[C@@H](CCN2C[C@H](C)C[C@H](C)C2)C[C@@H](C)C(=O)/C=C/C(C)=C/[C@@H]1CO[C@@H]1O[C@H](C)[C@@H](O)[C@@H](OC)[C@H]1OC`, the entry is “inactive”; as for `C[C@]12C=CC(=O)C=C1CC[C@@H]1[C@@H]2[C@@H](O)C[C@@]2(C)[C@H]1CC[C@]2(O)C(=O)COC(=O)CCC(=O)O`, “inactive”. The same measure, in the same setting: the result for `CC(C)=CCc1ccc(Oc2c(O)cc(C)cc2CO)c(C(=O)O)c1O` reads “inactive”.

With `NS(=O)(=O)NCCNc1nonc1C(=Nc1ccc(F)c(Br)c1)NO`, the Potency entry was “inactive”.

For the compound `CCC(=O)NS(=O)(=O)c1ccc(-c2c(-c3ccccc3)noc2C)cc1`, the Potency result is “inactive”.

In the case of `CC(=O)OC1C(O)C(C)=C(CCC(C)CC(=O)O)C2(C)CCCC(C)(C)C12` (stereo unspecified), the Potency result is “inactive”. As for `COC1=CC(=O)O[C@@H](/C=C/c2ccccc2)[C@@H]1O`, the Potency entry was “inactive”. For the compound `C[C@@H]1O[C@@H](O[C@@H]2[C@@H](O)[C@@H](O)[C@H](O[C@@H]3[C@@H](O)[C@@H](O[C@]4(CO)O[C@H](CO)[C@@H](O)[C@@H]4OC(=O)/C=C/c4ccc(O)cc4)O[C@H](CO)[C@H]3OC(=O)/C=C/c3ccc(O)cc3)O[C@H]2C)[C@H](O)[C@H](O)[C@H]1O`, the activity change, negative = cytotoxicity is -1.04% [at 11.6 µM]. Turning to `COC(=O)[C@@H]1C2CC3c4[nH]c5ccccc5c4CCN3CC2CC[C@@H]1O` (stereo partly specified), the Potency result is “inactive”.

Turning to `C[C@@H]1O[C@@H](O[C@H]2[C@H](OC(=O)[C@]34CCC(C)(C)C[C@H]3C3=CCC5[C@@]6(C)CC[C@H](O[C@@H]7O[C@H](CO[C@@H]8OC[C@H](O)[C@H](O)[C@H]8O)[C@@H](O)[C@H](O)[C@H]7O)C(C)(C)C6CC[C@@]5(C)[C@]3(C)C[C@H]4O)OC[C@@H](O)[C@@H]2O)[C@H](O)[C@H](O)[C@H]1O[C@@H]1OC[C@H](O)[C@H](O[C@@H]2OC[C@@H](O)[C@H](O)[C@H]2O)[C@H]1O` (stereo partly specified), the activity change, negative = cytotoxicity is 9.32% [at 6.55 µM]. Consider `CC(=O)N[C@H](Cc1ccc(O)cc1)C(=O)N[C@H](CCCN=C(N)N)C(=O)N[C@H](Cc1ccccc1)C(N)=O` (Ac-[dY]-[dR]-[dF]-NH2), for which the Potency entry is “inactive”. On the same count and under the same terms, the result for `CC(NCc1ccc(OCc2cccc(F)c2)cc1)C(N)=O` (stereo unspecified) reads “inactive”.

For the compound `Cc1coc2c1CC1OC1(C)CCC1OC1(C)C2` (stereo unspecified), the Potency entry is “inactive”.

In the case of `C[C@]12CCC[C@](C)(C(=O)O)C1CCC13C=C(CO)C(CCC12)C3` (stereo partly specified), the Potency entry was “inactive”. With `COc1cc(/C=C/C(=O)OC(C)(C)C(OC2OC(CO)C(O)C(O)C2O)C(=O)OCc2ccc(OC3OC(CO)C(O)C(O)C3O)cc2)ccc1O` (stereo unspecified), the Potency entry was “inactive”. In the case of `COc1cc2c(cc1OC)CN(C(=O)[C@@H](NCc1ccncc1)C(C)(C)C)CC2`, the Potency entry is “inactive”. On the same count and under the same terms, as for `O=C1NCc2nc3ccccc3c(=O)n2C1Cc1c[nH]c2ccccc12` (stereo unspecified), the entry is “inactive”.

For `CC1=CC(=O)CC(C)(C)C1CCC(C)OC1OC(COC(=O)c2cc(O)c(O)c(O)c2)C(O)C(O)C1O` (stereo unspecified), the Potency entry is “inactive”. The same measure, in the same setting: the result for `CC1C/C=C/C=C\CCCCC(O)C/C=C/C(=O)O1` (stereo unspecified) reads “inactive”.

Take `CO[C@@]12CC3[C@@H]([C@@H](O)[C@@H](OC(C)=O)C4[C@](C)(COC(C)=O)CCC[C@]34C)[C@@H](C)C1=CC(=O)O2` (stereo partly specified): the Potency entry is “inactive”. On the same count and under the same terms, the result for `CC1(C)CCCC2(C)C(CO)C3CCC2C31` (stereo unspecified) reads “inactive”. Still for that read-out and setting: the result for `O=C(O[C@H]1[C@@H]2C=CO[C@@H](O[C@@H]3O[C@H](CO)[C@@H](O)[C@H](O)[C@H]3O)[C@@H]2[C@@]2(CO)O[C@@H]12)c1ccc(O)c(O)c1` reads “inactive”; that for `C=CC(C)(C)C12CC3C(=O)NC(Cc4cnc[nH]4)C(=O)N3C1Nc1ccccc12` (stereo unspecified), “inactive”.
